The whole screen tested about 360,000 compounds, of which about 2,400 (0.67%) were called active.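 Rule for the calls: active = compounds whose normalised, plate-corrected inhibition of enzyme fluorescence in the single-dose primary screen is 50% or more; inactive = the rest.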 Many of the other results were omitted from the sample, so actives are more common in it than they were.
What follows are compounds tested against Fatty acid synthase (Homo sapiens) (UniProt P49327) (assay: inhibition of human FAS-TE enzyme activity – biochemical, fluorescence intensity, uHTS, primary screen (AID 602261;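 note: 0% = DMSO with enzyme and 100% = substrate without enzyme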)). Conditions: recombinant FAS-TE, OMFH fluorogenic substrate, fluorescence endpoint; at 15 µM; stronger effect = higher value.
Sequence of Fatty acid synthase (Homo sapiens) (P49327 whole entry, looked up): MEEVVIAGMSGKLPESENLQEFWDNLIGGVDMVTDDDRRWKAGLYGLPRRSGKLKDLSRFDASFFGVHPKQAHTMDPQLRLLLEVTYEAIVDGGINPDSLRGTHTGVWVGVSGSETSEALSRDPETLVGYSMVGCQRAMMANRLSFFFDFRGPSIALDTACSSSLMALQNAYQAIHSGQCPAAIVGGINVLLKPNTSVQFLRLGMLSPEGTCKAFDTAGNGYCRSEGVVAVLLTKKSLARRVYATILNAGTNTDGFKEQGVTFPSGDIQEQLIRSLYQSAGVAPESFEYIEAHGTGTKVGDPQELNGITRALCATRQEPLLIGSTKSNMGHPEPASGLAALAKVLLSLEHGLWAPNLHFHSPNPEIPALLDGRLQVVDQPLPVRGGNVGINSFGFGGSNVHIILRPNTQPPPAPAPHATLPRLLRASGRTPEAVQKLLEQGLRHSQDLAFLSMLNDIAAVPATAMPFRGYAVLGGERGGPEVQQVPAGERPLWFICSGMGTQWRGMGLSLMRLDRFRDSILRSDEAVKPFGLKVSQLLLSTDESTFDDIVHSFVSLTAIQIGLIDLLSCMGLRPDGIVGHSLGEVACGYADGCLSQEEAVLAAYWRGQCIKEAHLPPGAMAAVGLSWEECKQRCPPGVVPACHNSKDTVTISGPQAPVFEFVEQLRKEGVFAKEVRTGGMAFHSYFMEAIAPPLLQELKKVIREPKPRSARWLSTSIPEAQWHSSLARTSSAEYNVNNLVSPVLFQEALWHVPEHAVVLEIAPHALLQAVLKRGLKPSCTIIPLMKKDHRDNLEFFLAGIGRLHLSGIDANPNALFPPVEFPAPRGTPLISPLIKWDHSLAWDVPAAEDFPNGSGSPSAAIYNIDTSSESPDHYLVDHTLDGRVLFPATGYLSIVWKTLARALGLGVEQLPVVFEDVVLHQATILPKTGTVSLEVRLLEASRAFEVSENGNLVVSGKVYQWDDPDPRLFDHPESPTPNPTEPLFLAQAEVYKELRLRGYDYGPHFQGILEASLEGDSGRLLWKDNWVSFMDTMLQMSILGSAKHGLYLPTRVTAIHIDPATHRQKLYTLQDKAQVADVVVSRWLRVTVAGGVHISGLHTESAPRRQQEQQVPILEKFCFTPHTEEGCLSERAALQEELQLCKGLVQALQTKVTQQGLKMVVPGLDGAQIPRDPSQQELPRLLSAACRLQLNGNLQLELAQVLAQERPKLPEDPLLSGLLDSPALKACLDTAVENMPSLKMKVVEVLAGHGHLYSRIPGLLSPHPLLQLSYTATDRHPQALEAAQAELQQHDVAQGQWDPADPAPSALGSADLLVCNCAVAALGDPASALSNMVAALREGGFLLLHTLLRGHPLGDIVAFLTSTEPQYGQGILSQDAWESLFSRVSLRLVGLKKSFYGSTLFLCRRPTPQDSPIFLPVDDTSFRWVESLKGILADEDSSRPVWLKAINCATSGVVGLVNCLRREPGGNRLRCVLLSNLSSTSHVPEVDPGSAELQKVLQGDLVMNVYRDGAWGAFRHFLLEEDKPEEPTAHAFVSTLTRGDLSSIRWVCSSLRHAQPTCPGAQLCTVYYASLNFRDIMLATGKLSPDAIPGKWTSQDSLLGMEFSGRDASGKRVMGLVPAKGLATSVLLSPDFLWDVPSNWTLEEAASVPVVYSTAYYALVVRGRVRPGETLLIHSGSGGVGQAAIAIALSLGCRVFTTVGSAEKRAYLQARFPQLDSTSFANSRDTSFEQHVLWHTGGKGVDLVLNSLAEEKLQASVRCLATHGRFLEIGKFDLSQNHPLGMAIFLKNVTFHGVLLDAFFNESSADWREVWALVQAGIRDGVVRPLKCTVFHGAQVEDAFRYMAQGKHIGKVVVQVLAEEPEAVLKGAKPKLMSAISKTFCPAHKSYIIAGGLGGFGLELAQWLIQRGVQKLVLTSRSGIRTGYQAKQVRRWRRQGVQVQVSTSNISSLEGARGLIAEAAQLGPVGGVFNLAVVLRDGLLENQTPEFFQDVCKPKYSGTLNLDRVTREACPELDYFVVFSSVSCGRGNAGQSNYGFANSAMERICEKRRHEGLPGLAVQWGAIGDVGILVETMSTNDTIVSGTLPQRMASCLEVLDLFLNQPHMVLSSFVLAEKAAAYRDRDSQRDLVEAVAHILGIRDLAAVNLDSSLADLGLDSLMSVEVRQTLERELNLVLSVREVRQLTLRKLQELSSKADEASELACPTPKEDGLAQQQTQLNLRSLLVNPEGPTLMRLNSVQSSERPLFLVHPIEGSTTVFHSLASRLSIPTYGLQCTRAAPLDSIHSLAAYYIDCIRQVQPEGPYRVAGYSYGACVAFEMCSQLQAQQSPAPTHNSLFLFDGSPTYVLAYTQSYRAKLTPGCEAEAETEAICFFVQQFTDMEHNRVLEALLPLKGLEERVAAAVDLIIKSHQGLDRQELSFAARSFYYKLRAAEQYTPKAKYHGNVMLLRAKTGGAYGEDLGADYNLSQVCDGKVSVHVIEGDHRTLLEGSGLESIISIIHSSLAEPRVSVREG

Row | SMILES | inhibition
1 | Cc1ccc(NC2(C#N)C(=O)Nc3ccccc32)cc1 (stereo not drawn) | -3.6% (inactive)
2 | CCOC(=O)N1CCN(Cc2nc3ccc([N+](=O)[O-])cc3c(=O)n2-c2cccc(OC)c2)CC1 | 72.4% (active)
3 | O=C(NCC1CCCCC1)c1cc(S(=O)(=O)N2CCCCC2)ccc1N1CCOCC1 | 3.8% (inactive)
4 | CCCc1nc2scc(-c3ccc(C)cc3)c2c(=O)n1N | -1.6% (inactive)
5 | COCC1CCN(C(=O)C2CCC(=O)N(Cc3cccc(C(F)(F)F)c3)C2)CC1 (stereo not drawn) | -6.2% (inactive)
6 | O=C(c1ccc2c(c1)N(Cc1ccc(F)cc1)C(=O)c1ccccc1S2(=O)=O)N1CCN(c2ccccn2)CC1 | 56.9% (active)
7 | COc1cccc(C2CC(c3ccccc3)=NN2S(=O)(=O)c2ccccc2)c1OC (stereo not drawn) | 20% (inactive)
8 | Nc1c(-c2cccc(Cl)c2)cnn1-c1cccc([N+](=O)[O-])c1 | 51.8% (active)
9 | Nc1ccc(N=Nc2ccccc2Cl)c(N)n1 | 12% (inactive)
10 | Cc1ccc(C)c(NC(=O)COC(=O)CSc2ccccc2)c1 | -9.4% (inactive)
11 | COc1cc(C(=O)OC2CCOC2=O)c([N+](=O)[O-])cc1OC (stereo not drawn) | -3.6% (inactive)
12 | O=C1C2N=NN(CC(=O)N3N=C(c4cccc5ccccc45)CC3c3ccccc3)C2C(=O)N1c1ccccc1 (stereo not drawn) | 84.2% (active)
13 | COc1ccc(Cl)cc1NS(=O)(=O)c1cccc(C(=O)NCC2CCCO2)c1 (stereo not drawn) | -3.9% (inactive)
14 | CCCc1cc(-c2nc(-c3ccc(C)cc3)cs2)ccn1 | 56.3% (active)
15 | O=C(COC(=O)Cc1ccc(Cl)cc1Cl)NCc1ccco1 | -8.2% (inactive)
16 | Cc1cc2c(cc1C)N(C(=O)CN1C(=O)c3ccccc3C1=O)C(C)(C)c1ssc(=S)c1-2 | 43.2% (inactive)
17 | C/C(=N\Nc1ccc([N+](=O)[O-])cc1)c1ccc(-n2nncc2C(C)(C)C)cc1 | -16% (inactive)
18 | Cc1ccc(C2SCC(=O)N2c2ccccc2)cc1 (stereo not drawn) | -5.6% (inactive)
19 | COc1ccc(CNC(=O)C2CC(c3ccc(C(F)(F)F)cc3)=NO2)cc1 (stereo not drawn) | -1.7% (inactive)
20 | Cc1ccc(N2C(=O)C3N=NN(CC(=O)N4N=C(c5cccc6ccccc56)CC4c4ccccc4)C3C2=O)cc1 (stereo not drawn) | 83.2% (active)
21 | COCCCNCC(=O)Nc1sc(C)c(C)c1C(=O)OC | -3.7% (inactive)
22 | CCOC1=C2[C@@H](CN(S(=O)(=O)c3ccc(C)cc3)[C@H]2c2ccccc2F)[C@H]2C(=O)N(Cc3ccccc3)C(=O)[C@H]2C1 | 35.8% (inactive)

Row | SMILES | inhibition
23 | OC(CN1C2=NCCCN2c2ccccc21)c1ccc(Br)cc1 (stereo not drawn) | -4.6% (inactive)
24 | CCN1C(=O)[C@H]2[C@@H](c3ccc(C)cc3)N3C(=O)N(c4cccc(Br)c4)C(=O)[C@@]3(CC)[C@H]2C1=O | -1.3% (inactive)
25 | Nc1cc(OC(=O)c2ccccc2Br)nn1S(=O)(=O)c1ccccc1 | 5.4% (inactive)
26 | COc1ccc(SCc2noc(C(=O)NCC3CCCO3)c2C(=O)O)cc1 (stereo not drawn) | -6.7% (inactive)
27 | Clc1ccc2c(c1)C1=C(C(c3ccncc3)O2)C(c2ccc(Br)cc2)n2ncnc2N1 (stereo not drawn) | 71.3% (active)
28 | CCc1ccccc1OCC(=O)Nc1nnc(C2CC2)s1 | -9.2% (inactive)
29 | O=C(c1ccc(Cl)c([N+](=O)[O-])c1)N1CCN(c2ccccc2)CC1 | 53.6% (active)
30 | Oc1ccccc1C1=NN(c2ccccc2)C(c2ccccc2)C1 (stereo not drawn) | 25.2% (inactive)
31 | CC(C)(C)N1C(=O)[C@H]2[C@@H](c3ccc(Br)cc3)N3C(=O)N(c4cccc(Cl)c4)C(=O)[C@@]3(C)[C@H]2C1=O | 31.7% (inactive)
32 | COc1ccc(CNC(=O)CN2CCC(n3nnc4cc(F)ccc43)CC2)cc1 | 1.6% (inactive)
33 | CCCNC(=O)COc1coc(CN2CCN(Cc3ccccc3)CC2)cc1=O | -9.4% (inactive)
34 | CC(NC(=O)c1ccco1)c1ccc2c(c1)OCO2 (stereo not drawn) | -6.5% (inactive)
35 | Cc1cc(C)c2c(=O)n3c(nc2c1)C(CC(C)C)NC(=O)c1cc2ccccc2cc1-3 (stereo not drawn) | 2.3% (inactive)
36 | Cc1cc(S(=O)(=O)N2CCOCC2)ccc1OCC(=O)N1CCOCC1 | -2.5% (inactive)
37 | COc1ccc(CN2C(CC(=O)Nc3cccnc3)c3ccc(C(F)(F)F)cc3S2(=O)=O)cc1 (stereo not drawn) | 14.3% (inactive)
38 | Cc1ccc(S/C(=N\S(=O)(=O)c2ccc(Cl)cc2)c2ccccc2)cc1 | 57.1% (active)
39 | COc1cc(S(=O)(=O)N2CCOCC2)ccc1NC(=O)COc1ccc(N(C)S(=O)(=O)c2ccc(C)cc2)cc1 | 76.5% (active)
40 | CC(c1ccco1)N(C(=O)COc1ccccc1[N+](=O)[O-])c1ccccn1 (stereo not drawn) | 6.4% (inactive)
41 | O=C(CCC1CCCCC1)Nc1cc(C(F)(F)F)ccc1N1CCOCC1 | 34.3% (inactive)
42 | COc1ccc(NC(=O)NN2CCN(C)CC2)c(OC)c1 | -6% (inactive)
43 | COC(=O)[C@]1(CC(C)C)N[C@H](c2ccc(SC3CCCCC3)cc2)[C@@H]2C(=O)N(C)C(=O)[C@@H]21 | 22.5% (inactive)
44 | O=S(=O)(Nc1ccc(-n2cnnn2)cc1)c1ccc(Cl)cc1 | 2.4% (inactive)

Row | SMILES | inhibition
45 | O=S(=O)(c1ccc(F)cc1)N1CC=C(c2ccccc2)CC1 | 27.5% (inactive)
46 | COc1ccc([N+](=O)[O-])cc1NC(=O)c1ccc(N(Cc2ccccc2C)S(C)(=O)=O)cc1 | 62.6% (active)
47 | CCOC(=O)[C@H]1[C@H]2COc3ccc(OC)cc3[C@@H]2N2C(=O)c3ccc(F)cc3NC(=O)[C@@]12C | -4.6% (inactive)
48 | CCc1ccc(NC(=O)N2CCc3ccccc3C2)cc1 | 4.2% (inactive)
49 | CCOc1cc(-c2nc3cc(C)ccn3c2NCC2CCCO2)ccc1O (stereo not drawn) | -4.4% (inactive)
50 | COc1cccc(NC(=O)COC(=O)/C=C/c2ccco2)c1 | 3.5% (inactive)
51 | Cc1cccc(N=C2NC(=O)/C(=C/c3cn(C)c4ccccc34)S2)c1 | 52.4% (active)
52 | CCOC(=O)c1ccc(COC(=O)CCc2nc(-c3ccccc3)c(-c3ccccc3)o2)cc1 | 26.3% (inactive)
53 | CCOc1ccccc1NC(=O)C12CC3CC(C1)CC(c1ccc(C)cc1)(C3)C2 | 33.7% (inactive)
54 | Cc1cccc(CN2CCN(Cc3cnn(-c4ccccc4F)c3)CC2CCO)n1 (stereo not drawn) | -8% (inactive)
55 | CCOc1cc(/C=C(/C#N)c2ccc(Cl)cc2)cc(Cl)c1OCC(=O)O | 53.1% (active)
56 | COc1ccc(C2CC(c3ccccc3)=NN2C(=O)CSc2nccc(=O)[nH]2)cc1 (stereo not drawn) | -5.6% (inactive)
57 | O=C(CP(=O)(c1ccccc1)c1ccccc1)N1CCOCC1 | -3.5% (inactive)
58 | CCN(C(=O)CSc1ncnc2c1cnn2-c1ccccc1)C1CCS(=O)(=O)C1 (stereo not drawn) | 57.4% (active)
59 | CCc1nc2ccc(C(=O)N(C)Cc3ccco3)cn2c1N(C)C(=O)Cc1ccccc1 | -8% (inactive)
60 | CC(C)[C@H](NC(=O)N1c2ccccc2NC(=O)[C@@H]1C(C)C)C(=O)N[C@H](C(=O)O)c1ccccc1 | -2.6% (inactive)
61 | O=C1c2ccccc2S(=O)(=O)c2cc(N3CCN(c4ccccn4)CC3)ccc21 | 12.8% (inactive)
62 | Cc1cc(C(=O)N/N=C/c2cc([N+](=O)[O-])cc(C)c2O)n[nH]1 | 65.7% (active)
63 | CC1CN(C(=O)c2cc(COc3c(F)cccc3F)on2)CCN1C (stereo not drawn) | -5.4% (inactive)
64 | CC(OC(=O)CNC(=O)c1cccc(F)c1)C(=O)NC1CCCCC1C (stereo not drawn) | -5.6% (inactive)
65 | COC(=O)c1sc2[nH]c(=S)n(N)c(=O)c2c1C | -6.3% (inactive)
66 | Cc1ccc(S(=O)(=O)Nc2ccc3c(c2)C(=O)N([C@H](C)CO)C[C@@H](C)[C@@H](CN(C)C(=O)Nc2cccc4ccccc24)O3)cc1 | -2.7% (inactive)

Row | SMILES | inhibition
67 | CCC1CCCCN1CCCNC(=O)c1cc2c(Cl)nc3ccccc3c2s1 (stereo not drawn) | -5.7% (inactive)
68 | Cc1c(C(=O)N2CCCC2)c(S(=O)(=O)NCC(C)c2ccccc2)c(C)n1C (stereo not drawn) | 2.1% (inactive)
69 | CCN(CCO)C(=S)Nc1cc(C(=O)OC)ccc1C(=O)OC | -10.4% (inactive)
70 | CC(C)Oc1ccc(CN2CCC2(C)C(=O)NCc2ccc(C(F)(F)F)cc2)cc1 (stereo not drawn) | 34.4% (inactive)
71 | Cc1ccc(C(=O)N/C(=C/C=C/c2ccccc2)C(=O)NCc2ccco2)cc1 | 10.2% (inactive)
72 | O=C(COC(=O)c1cc([N+](=O)[O-])ccc1NCc1ccccc1)NC1CCCCC1 | 60.7% (active)
73 | CC1(c2ccc(Cl)cc2)NC(=O)N(CC(=O)c2ccc3c(c2)OCO3)C1=O (stereo not drawn) | 11.3% (inactive)
74 | COc1ccc(S(=O)(=O)N2CCOCC2)cc1NC(=O)COc1ccccc1 | 2.1% (inactive)
75 | O=C(CC(O)(C(F)(F)F)C(F)(F)F)Nc1ccc(Cl)c(Cl)c1 | 22.2% (inactive)
76 | COc1ccc(NC(=O)CCn2ccnc2)c(OC)c1 | -2.6% (inactive)
77 | Cc1ccc(C(=O)C(=S)N2CCOCC2)cc1 | -7.7% (inactive)
78 | CCOC(=O)Cn1nnnc1C | -1.8% (inactive)
79 | CC/C(Cc1ccccc1)=N/NC(=O)CCn1nnc2ccccc21 | -8.1% (inactive)
80 | CCN(CC)S(=O)(=O)c1ccc2[nH]c(=O)cc(C(=O)N(C)C3CCS(=O)(=O)C3)c2c1 (stereo not drawn) | 0% (inactive)
81 | COc1ccc([C@@H]2[C@@H]3C(=O)N(C(C)(C)C)C(=O)[C@@H]3[C@]3(Cc4ccccc4)C(=O)N(c4cccc(Br)c4)C(=O)N23)cc1 | 89.7% (active)
82 | O=[N+]([O-])c1c(NCCO)cc(Sc2nc3ccccc3s2)c2nonc12 | 83.1% (active)
83 | Cc1cc(Nc2cccc(F)c2)n2ncnc2n1 | -2.8% (inactive)
84 | Cc1cc(C(F)F)nn1CC(=O)NC1CCCCCC1 | -5.3% (inactive)
85 | COc1ccc([N+](=O)[O-])cc1NCC(=O)c1ccc(C)cc1 | 11.8% (inactive)
86 | CC1=CC(=C(C#N)c2nc3ccccc3s2)C=C(C)N1c1ccc(F)cc1F | 59.2% (active)
87 | Cc1ccc(S(=O)(=O)N2C[C@@H](C)[C@]3(C2)[C@H](O)[C@H](OC(=O)NCc2ccccc2)C[C@H]2C(=O)N(c4ccccc4)C(=O)[C@H]23)cc1 | 18.7% (inactive)
88 | O=C(Oc1cccc(N2C(=O)C3C4c5ccccc5C(c5ccccc54)C3C2=O)c1)c1ccco1 (stereo not drawn) | 64.1% (active)

Reference: PubChem BioAssay AID602261 (Sanford-Burnham Center for Chemical Genomics, 2012)
